Legend:
Format in all cases: functional
[1] = system: Plasmodium falciparum; assay: GSK_TCMDC: Inhibition of Plasmodium falciparum 3D7 in whole red blood cells, using parasite LDH activity as an index of growth. Test compounds present at 2uM
[2] = system: Plasmodium falciparum; assay: GSK_TCMDC: Inhibition of Plasmodium falciparum Dd2 in whole red blood cells, using parasite LDH activity as an index of growth. Test compounds present at 2uM
[3] = system: HepG2; assay: GSK_TCMDC: Percent inhibition of human HepG2 cell line. Test compounds present at 10uM.

Structure (SMILES)	Inhibition [1] [%]	Inhibition [2] [%]	Inhibition [3] [%]
Cc1ccc(OCCCCONC(=O)c2ccccc2)cc1	96	1	6
O=C(Cn1c(CCc2cccc(F)c2F)cc(=O)c2ccccc21)N(Cc1ccc(-c2ccc(C(F)(F)F)cc2)cc1)C1CCN(CCO)CC1.O=C(O)C(O)C(O)C(=O)O	91	84	82
COc1ccc(CNCC(C)(C)c2nc(-c3ccc(Cl)c(O)c3)c(-c3ccncc3)[nH]2)cc1.Cl	100	99	76
Br.CC(CCON1C(N)=NC(N)=NC1(C)C)c1ccc(Cl)cc1 (centres undefined)	93	97	64
Cc1cc2nc(-c3cccc(C(=O)NC4CCN(Cc5ccccc5)CC4)c3)[nH]c2cc1C	100	13	32
COc1ccc(Cn2ccc3c4c(N)nc(N)nc4ccc32)cc1	100	93	90
O=C(Nc1ccc(-c2cccc(-c3nc4ccccc4[nH]3)c2)cc1)NC1CC1c1ccccc1 (centres undefined)	84	6	63
CCn1cc(CN2CCCC(C(=O)Nc3ccc(-c4nc5ccccc5[nH]4)cc3)C2)c(C)n1 (centres undefined)	100	28	22
CC(=O)N/N=C/[C@H](CCc1ccccc1)NC(=O)[C@H](CC(C)C)NC(=O)c1cccc(OCCN2CCOCC2)c1	94	78	13
COc1cccc2c1CCN(CCN1CCC(CNC(=O)c3ccc(-c4ccc(C#N)cc4)cc3)CC1)C2	99	98	57
COc1cccc(Nc2nc(C)cc(NC3CCCC3)n2)c1	100	79	41
CCNc1cc(C(=O)N[C@@H](Cc2ccccc2)[C@H](O)CNC2CC3CCC2C3)cc(N2CCCCS2(=O)=O)c1.Cl (some centres undefined)	99	73	0
CC(CN(C)C)C(=O)Nc1cccc(-c2ccc(-c3nc4cc(F)ccc4[nH]3)s2)c1 (centres undefined)	100	99	3
O=C(/C=C/c1ccc(Cl)c(Cl)c1)N1CCC(CN2CCC(c3nc4ccccc4n3CCCO)CC2)CC1	96	0	60
O=C(/C=C/c1ccc(Cl)c(Cl)c1)NCCCCCN1CCCN(C(=O)Nc2cc(F)cc(F)c2)CC1	94	1	4
COc1cc(Nc2nccc(N3CCC(NC(=O)c4cccc(NC(C)=O)c4)C3)n2)cc(OC)c1OC (centres undefined)	98	68	9
O=C(O)C(F)(F)F.O=S(=O)(NCCN1CCCC1)c1ccc(-c2ccc(CNCc3ccsc3)cc2)cc1F	96	40	27
CN(C)c1cccc2c1nc(-c1ccco1)n2CC1CCCN1.O=C(O)C(F)(F)F (centres undefined)	86	46	0
Nc1c(Cl)cc(C(O)CNCCCCCOCCCc2ccc(O)c3ncccc23)cc1Cl.O=C(O)/C=C/C(=O)O (centres undefined)	90	12	65
Cc1cc2ncn(-c3nccc(NCc4ccc(F)cc4)n3)c2cc1C.O=C(O)C(F)(F)F	98	83	10
CN1CCCN(c2ccnc3cc4c(cc23)N(C(=O)c2ccc(Cl)c(Cl)c2)CC4)CC1.Cl	100	73	20
CCC(c1ccccc1)c1nn2c(-c3cccs3)nnc2s1 (centres undefined)	97	95	10
Cc1nc(C)c(-c2ccc(Cl)cc2Cl)c(O)c1Br	87	57	3
COc1ccccc1CCCN1C(=O)C(c2ccccc2)(c2ccccc2)N=C1N.O=C(O)C(F)(F)F	99	99	49
COc1cccc(C2CCN(CCN3CCC(CNC(=O)c4ccc(-c5ccc(C(F)(F)F)cc5)cc4)CC3)CC2)c1	100	42	41
Cc1nc2sccn2c1C(=O)NCCc1ccccc1Cl	96	1	6
COc1ccc(C2CCN(CCCNC(=O)c3ccc(NC(=O)c4ccc(Cl)cc4)cc3)CC2)c(OC)c1	99	58	26
CC(=O)CCc1ccc(OCCN(Cc2ccccc2C(F)(F)F)c2ccc(C#N)c(C(F)(F)F)c2)cc1	100	87	14

Reference: ChEMBL document CHEMBL1157539, “Thousands of chemical starting points for antimalarial lead identification” (Nature, 2010)
